A short description of experiment [1]: GFP-Q80 aggregate reduction, neuronal-like cells, cell-based, NGF-treated PC12, GFPQ80 (AID 1614).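 Further: lower means fewer inclusions and 0 means no inclusions at all.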 The settings on record: PC12 NGF-treated GFP-polyQ80 inclusion reduction.
The nature of experiment [2]: compounds altering circadian rhythm period length – cell-based, LOPAC library, luminescence reporter (AID 2774).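 Further: values are relative to mean of DMSO wells on each plate.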 The settings on record: circadian reporter cells, at 7 µM, actives lie on both sides.
Experiment [3] has as its system Hepatitis C virus NS3 helicase. Put plainly: blockers of NS3h binding to ssDNA – biochemical, fluorescence polarization, LOPAC1280 library, primary screen (AID 687035; in the data active means inhibition above about 37%). The settings on record: Purified HCV NS3 helicase, Cy5-dT15 ssDNA binding fluorescence polarization; stronger effect = higher value; concentration not given here.
Experiment [4] in a line: compounds altering Cy5-DNA-NS3h complex signal – biochemical, LOPAC1280, artefact control for HCV NS3 helicase inhibitor project (AID 687037). Conditions: Cy5-DNA-NS3h complex fluorescence interference counterscreen.
Experiment [5] is described as follows: viability loss in pontine glioma line – cell-based, SU-DIPG-XVII, MIPE5.0, CellTiter-Glo, qHTS, dose response (AID 1347060; cut-off not given, nearly all actives have AC50 up to about 26 µM). Conditions: CellTiter-Glo ATP luminescence. A general note: Cellular ATP, detected with luciferase, serves as a proxy for viable cell number.
Experiment [6] is described as follows: viability loss in pontine glioma line – cell-based, SU-DIPG-XIII, MIPE4.0, CellTiter-Glo, qHTS, dose response (AID 1347061; cut-off not given, nearly all actives have AC50 up to about 37 µM;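 further: cells exposed to compound for 48 hours before readout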). The settings on record: CellTiter-Glo ATP luminescence.
Experiment [7] in a line: viability loss in pontine glioma line – cell-based, JHH-DIPG-1, MIPE4.0, CellTiter-Glo, qHTS, dose response (AID 1347062; cut-off not given, nearly all actives have AC50 up to about 27 µM;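 on AC50: cells exposed to compound for two days before readout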). Conditions: JHH-DIPG-1 viability, CellTiter-Glo ATP luminescence.
The nature of experiment [8]: viability loss in pontine glioma line – cell-based, SU-DIPG-IV, MIPE4.0, CellTiter-Glo, qHTS, dose response (AID 1347063; cut-off not given, nearly all actives have AC50 up to about 30 µM;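 further: compound exposure lasted 48 hours before the viability readout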). The settings on record: CellTiter-Glo ATP luminescence.
Experiment [9] is described as follows: viability loss in pontine glioma line – cell-based, SU-DIPG-XIII, MIPE5.0, CellTiter-Glo, qHTS, dose response (AID 1347064; cut-off not given, nearly all actives have AC50 up to about 23 µM). Conditions: CellTiter-Glo ATP luminescence.
Experiment [10] is described as follows: viability loss in pontine glioma line – cell-based, SU-DIPG-XXV, MIPE5.0, CellTiter-Glo, qHTS, dose response (AID 1347065; cut-off not given, nearly all actives have AC50 up to about 26 µM;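 further: cells exposed to compound for 48 hours before ATP readout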). The settings on record: CellTiter-Glo ATP luminescence.
Experiment [11] in a line: growth inhibition of DIPG cells – cell-based, MIPE4.0 library, CellTiter-Glo luminescence, qHTS (AID 1347066; cut-off not given, nearly all actives have AC50 up to about 30 µM;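 further: cells exposed to compound for 48 hours before readout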). The settings on record: SU-DIPG-VI viability, CellTiter-Glo ATP luminescence.
Experiment [12] is described as follows: JHH-DIPG-1 glioma cell viability, MIPE5.0 library, CellTiter-Glo luminescence, qHTS (AID 1347067; cut-off not given, nearly all actives have AC50 up to about 26 µM;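 further: cells exposed to compound for 48 hours before readout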). The settings on record: JHH-DIPG-1 glioma viability, CellTiter-Glo ATP luminescence.
A short description of experiment [13]: growth inhibition of DIPG cells – cell-based, MIPE5.0 library, qHTS (AID 1347068; cut-off not given, nearly all actives have IC50 up to about 30 µM;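 on IC50: cells exposed to compound for 48 hours before viability readout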). Conditions: SU-DIPG-XXV viability.
A short description of experiment [14]: blockers of cellular phospholipid synthesis – cell-based, LOPAC library, screen 4, primary screen (AID 1347384). Conditions: animal cells, phospholipid biosynthesis inhibition screen; at 10 µM.
Experiment [15] is described as follows: compounds altering HSF1 focus formation in cells – imaging, Selleck Cancer Library (AID 1347162; in the data active means plate-normalised HSF1 focus index below about 0.46). The settings on record: human cells, HSF1 nuclear foci imaging, at 10 µM; SSMD: measured here: HSF1 foci SSMD mean; cell count: measured here: cell number; plate-normalised HSF1 focus index: stronger effect = lower value.
The target in experiment [16] is ATP-dependent translocase ABCB1 (Homo sapiens) (UniProt P08183). Put plainly: P-glycoprotein substrate transport blockade – cell-based (AID 377; in the data active means fluorescence slope change above about 50%). The settings on record: MDR1-expressing cells, fluorescent substrate accumulation slope; stronger effect = higher value; concentration not given here.
Experiment [17] concerns Aerobactin synthetase IucA (Klebsiella pneumoniae). In words: inhibition of K. pneumoniae IucA enzyme – biochemical, Tocris library, absorbance (AID 1345561).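 Further: 100% = enzyme without compound and 0% = no enzyme.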 Conditions: purified IucA enzyme assay, absorbance (OD) read-out; stronger effect = lower value;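 tested at 8 µM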.

We go through 15 molecules from PubChem BioAssay.

Results filed as inconclusive are left out. Calls of active or inactive are those of the source. Unless noted, how the calls were made is not given here.

Chain of ATP-dependent translocase ABCB1 (Homo sapiens) (P08183 whole entry, looked up): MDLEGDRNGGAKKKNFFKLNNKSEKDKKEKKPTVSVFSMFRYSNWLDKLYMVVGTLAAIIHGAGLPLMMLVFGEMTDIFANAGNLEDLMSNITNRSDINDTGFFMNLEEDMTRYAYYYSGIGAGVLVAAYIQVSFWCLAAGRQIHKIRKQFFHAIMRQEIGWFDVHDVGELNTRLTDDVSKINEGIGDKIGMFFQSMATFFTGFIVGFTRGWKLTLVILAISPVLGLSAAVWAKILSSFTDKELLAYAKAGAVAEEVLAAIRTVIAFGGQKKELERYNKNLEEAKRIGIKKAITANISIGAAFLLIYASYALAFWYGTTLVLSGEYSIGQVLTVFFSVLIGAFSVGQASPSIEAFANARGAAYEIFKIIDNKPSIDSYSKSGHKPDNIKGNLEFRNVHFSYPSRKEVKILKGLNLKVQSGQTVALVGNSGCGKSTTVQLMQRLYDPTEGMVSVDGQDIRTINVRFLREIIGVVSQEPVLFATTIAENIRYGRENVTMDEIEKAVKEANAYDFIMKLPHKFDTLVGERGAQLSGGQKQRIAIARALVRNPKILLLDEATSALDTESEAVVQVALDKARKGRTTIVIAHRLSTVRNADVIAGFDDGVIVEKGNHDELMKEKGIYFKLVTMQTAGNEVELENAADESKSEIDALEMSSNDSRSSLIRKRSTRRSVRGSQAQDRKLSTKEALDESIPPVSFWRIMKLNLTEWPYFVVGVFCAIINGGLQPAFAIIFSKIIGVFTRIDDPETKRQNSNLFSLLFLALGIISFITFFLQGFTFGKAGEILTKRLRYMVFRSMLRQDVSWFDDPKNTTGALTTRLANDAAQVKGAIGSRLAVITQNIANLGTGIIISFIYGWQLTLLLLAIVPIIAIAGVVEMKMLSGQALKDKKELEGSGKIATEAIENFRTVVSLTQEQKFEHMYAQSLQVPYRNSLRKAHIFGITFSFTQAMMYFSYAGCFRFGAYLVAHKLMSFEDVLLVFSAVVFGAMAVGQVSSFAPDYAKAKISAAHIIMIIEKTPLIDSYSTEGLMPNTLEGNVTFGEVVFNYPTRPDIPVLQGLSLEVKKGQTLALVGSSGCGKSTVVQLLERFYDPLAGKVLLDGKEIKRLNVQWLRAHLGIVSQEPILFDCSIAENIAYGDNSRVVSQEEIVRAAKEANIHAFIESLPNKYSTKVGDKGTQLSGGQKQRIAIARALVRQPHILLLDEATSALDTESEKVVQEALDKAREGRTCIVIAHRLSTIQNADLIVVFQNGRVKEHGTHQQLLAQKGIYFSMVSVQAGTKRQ

One may read the inhibition as the change of the read-out against control, counted positive when it falls. A word on the AC50: it is the concentration at which the activity in the assay is half-maximal. `O=C(c1ccccc1)c1ccc2n1CCC2C(=O)O` (stereo not given): the inclusion score in experiment [1] was found to be 2. Further, the period change in experiment [2] was -0.025 h (inactive). Besides, in experiment [3], the inhibition was -3% (inactive). The fluorescence ratio (interference) in experiment [4] was 1 (inactive). Also, the call in experiment [5], in [7], in [8], in [9], in experiment [10] and in experiment [11] was inactive. Also, the result in experiment [12], in [13] and in [14] was inactive. The AC50 in experiment [6] is 8.33 µM (active).

In the case of `C[C@@H]1C[C@H]2[C@@H]3CCC4=CC(=O)C=C[C@]4(C)[C@@]3(F)[C@@H](O)C[C@]2(C)[C@@]1(O)C(=O)CO`, the result in experiment [5], in experiment [9], in [10], in experiment [12] and in experiment [13] was inactive. Besides, the SSMD in [15] is 1.52. In addition, the cell count in [15] was 6940. Further, the plate-normalised HSF1 focus index in experiment [15] was 1.08 (inactive).

As usually defined, the remaining activity is the signal under treatment as a percentage of the control signal. As to `Nc1c2c(nc3ccccc13)CCCC2`, in experiment [16], the fluorescence slope change is 56.2% (active). For the same molecule, the inclusion score in experiment [1] was 2. Further, the period change in experiment [2] is -0.225 h (inactive). Besides, in experiment [3], the inhibition was -2% (inactive). Further, in experiment [4], the fluorescence ratio (interference) was 1 (inactive). Also, the remaining activity in experiment [17] is 109% (inactive). Moreover, the call in experiment [5], in [6], in [7], in experiment [8], in [9] and in experiment [10] was inactive. Besides, the call in experiment [11], in experiment [12], in [13] and in experiment [14] was inactive.

Usually IC50 stands for the point on the concentration scale where inhibition reaches its midpoint. With `Nc1nc2ccc(OC(F)(F)F)cc2s1`, the fluorescence slope change in experiment [16] is 60.6% (active). Moreover, the period change in experiment [2] is 0.11 h (inactive). The inhibition in [3] is -3% (inactive). For the same molecule, the fluorescence ratio (interference) in experiment [4] is 0.9 (inactive). Moreover, the remaining activity in experiment [17] is 83.1% (inactive). Further, the outcome in experiment [5], in [6], in [7], in [9], in experiment [11] and in [14] was inactive. Moreover, the IC50 in experiment [13] was 20.9 µM (active).

As for `CNCCCC12CCC(c3ccccc31)c1ccccc12`, the fluorescence slope change in [16] is 137% (active). The period change in experiment [2] is 2.03 h (inactive). For the same molecule, in experiment [3], the inhibition was -6% (inactive). The fluorescence ratio (interference) in experiment [4] was 0.9 (inactive). The remaining activity in [17] is 112% (inactive). Further, the figures for the AC50 in experiment [7] and in experiment [10] were 20.9 µM (active) and 23.5 µM (active), respectively. Also, the outcome in experiment [11], in experiment [13] and in experiment [14] was inactive.

In the case of `CCCN1C[C@H](CSC)C[C@@H]2c3cccc4[nH]cc(c34)C[C@H]21`, the fluorescence slope change in experiment [16] is 72.8% (active). Besides, the inclusion score in experiment [1] stood at 2. In addition, the period change in [2] was 0.02 h (inactive). For the same molecule, the inhibition in experiment [3] was -6% (inactive). In addition, in experiment [4], the fluorescence ratio (interference) is 1 (inactive). Further, in [14], the molecule was classed as inactive.

For the molecule `CC1(C)O[C@@H]2C[C@H]3[C@@H]4CCC5=CC(=O)C=C[C@]5(C)[C@@]4(F)[C@@H](O)C[C@]3(C)[C@]2(C(=O)CO)O1`, the molecule was called inactive in experiment [5], in experiment [6], in experiment [8], in [9], in [10] and in [11]. Further, the outcome in experiment [12] and in experiment [13] was inactive.

For the molecule `C[C@]12C=CC(=O)C=C1CC[C@@H]1[C@@H]2[C@@H](O)C[C@@]2(C)[C@H]1CC[C@]2(O)C(=O)CO`, the outcome in experiment [5], in experiment [6], in [7], in experiment [9] and in [12] was inactive.

Take `CNC(=O)Oc1ccc2c(c1)[C@]1(C)CCN(C)[C@@H]1N2C`: in [1], the inclusion score came to 2. In addition, the period change in experiment [2] is 0.16 h (inactive). The inhibition in experiment [3] is -2% (inactive). The fluorescence ratio (interference) in experiment [4] was 1 (inactive). Besides, in [14], the call was inactive.

With `COc1ccccc1N1CCN(CCCNc2cc(=O)n(C)c(=O)n2C)CC1`, in experiment [2], the period change is 0.18 h (inactive). In experiment [3], the inhibition was -4% (inactive). In addition, the fluorescence ratio (interference) in experiment [4] was 1 (inactive). Further, in experiment [17], the remaining activity is 103% (inactive). The molecule was called inactive in experiment [14].

On to `COc1ccc2c(c1)c(CC(=O)O)c(C)n2C(=O)c1ccc(Cl)cc1`, for which the fluorescence slope change in [16] was 95% (active). The same molecule yielded an inclusion score in experiment [1] of 2. The period change in [2] is 0.07 h (inactive). The inhibition in [3] was -5% (inactive). Further, the fluorescence ratio (interference) in [4] was 1 (inactive). In experiment [17], the remaining activity was 120% (inactive). In addition, the molecule was classed as inactive in experiment [5], in [10], in experiment [11], in [12] and in experiment [13]. Further, the AC50 in experiment [6] is 18.7 µM (active).

Take `Fc1ccc([C@@H]2CCNC[C@H]2COc2ccc3c(c2)OCO3)cc1`: in experiment [3], the inhibition was -1% (inactive). Moreover, the fluorescence ratio (interference) in experiment [4] was 0.9 (inactive). Also, in experiment [17], the remaining activity was 109% (inactive). Further, the outcome in experiment [11] and in [14] was inactive.

In turn, `NC(N)=NC(=O)c1nc(Cl)c(N)nc1N` came in with an inclusion score in [1] of 2. The period change in experiment [2] is 0.02 h (inactive). Moreover, the inhibition in [3] is 1% (inactive). In addition, the fluorescence ratio (interference) in [4] is 0.9 (inactive). In experiment [17], the remaining activity was 101% (inactive). For the same molecule, the outcome in experiment [5], in experiment [7], in experiment [9], in experiment [10], in experiment [11] and in experiment [12] was inactive. Further, the result in experiment [13] and in experiment [14] was inactive. Moreover, the AC50 in experiment [6] was 14.8 µM (active).

As to `CC(=O)O[C@]1(C(C)=O)CC[C@H]2[C@@H]3C=C(C)C4=CC(=O)CC[C@]4(C)[C@H]3CC[C@@]21C`, the AC50 was 11.8 µM (active) in [7] and 8.33 µM (active) in experiment [8]. Moreover, the result in experiment [9], in experiment [11] and in experiment [13] was inactive. In [15], the SSMD was 0.639. Besides, the cell count in experiment [15] turned out to be 7050. For the same molecule, the plate-normalised HSF1 focus index in experiment [15] is 1.04 (inactive).

`CC(=O)OCC(=O)[C@@]12OC(C)(C)O[C@@H]1C[C@H]1[C@@H]3C[C@H](F)C4=CC(=O)C=C[C@]4(C)[C@@]3(F)[C@@H](O)C[C@@]12C`: in experiment [16], the fluorescence slope change was 14.5% (inactive). The call in [6], in experiment [7], in [9], in experiment [10], in experiment [11] and in [13] was inactive.
